Source: PubChem (several laboratories)
Rows were chosen to be rich in hits. Some 5.4% of all compounds tested hit in one or more screens of this group.
APOBEC3G inh = blocks human APOBEC3G single-stranded DNA deamination. 330,000 compounds, 0.28% hits. recombinant A3G, ssDNA deamination FAM/TAMRA fluorescence. inhibition, % at 20 µM. AID 493012;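 active = inhibition of at least 40% at 20 µM, with no more than 30% in the related APOBEC3A deaminase screen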;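 note: plate controls were DMSO wells with A3G for no effect and wells lacking A3G enzyme for full effect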
ALR inh = inhibitors of human sulfhydryl oxidase ALR; purified ALR, DTT oxidation, H2O2 HRP-luminol luminescence; 290,000 compounds, 3.8% hits; P55789; inhibition, % (no concentration beside the values); AID 485317;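 active = mean replicate inhibition above about 79%, with every replicate also reaching it, limit read from the data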
APOBEC3A inh = blocks human APOBEC3A ssDNA deamination | P31941 | recombinant A3A, FAM/TAMRA ssDNA deamination fluorescence | inhibition, % at 20 µM | 330,000 compounds, 0.41% hits | AID 493011;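 active = at least 40% inhibition at 20 µM here, with at most 30% in a related deaminase screen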;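 note: plate controls were A3A with DMSO for no effect and wells lacking A3A enzyme for full effect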
Target sequence (P31941 whole entry, looked up): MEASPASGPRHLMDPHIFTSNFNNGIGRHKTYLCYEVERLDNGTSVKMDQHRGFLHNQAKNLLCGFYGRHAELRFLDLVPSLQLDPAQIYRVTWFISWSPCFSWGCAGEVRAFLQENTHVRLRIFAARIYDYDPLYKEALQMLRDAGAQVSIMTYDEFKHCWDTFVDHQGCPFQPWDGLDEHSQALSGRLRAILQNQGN
aDG glyco act = alpha-DG glycosylation activation; Pro5-aDG cells, alpha-DG glycosylation AlphaScreen (IIH6); 0% Pro5, 100% B10-LARGE cell signal; activation, % at 10 µM; 360,000 compounds, 0.22% hits; AID 624168;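 active = activation of at least 8% versus controls, or a plate z-score of at least 8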;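 note: Pro5 are CHO cells carrying HIG-tagged alpha-DG that lacks glycosylation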
rCAG RNA binder = molecules binding r(CAG) RNA repeats | r(CAG) RNA repeat, TO-PRO-1 dye displacement fluorescence | inhibition, % at 3 µM | 370,000 compounds, 1.3% hits;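 active = inhibition above the plate cutoff, the mean of all test compounds on that plate plus 3 SD, cut at about 35% in these data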;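 note: 0% = DMSO alone and 100% = 100 µM mitoxantrone as full dye displacement; higher means more dye released from RNA so lower well fluorescence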
PHOSPHO1 block = blocks human PHOSPHO1 phosphatase activity; inhibition, % at 13.3 µM; 290,000 compounds, 1.1% hits; Q8TCT1; AID 1565; recombinant PHOSPHO1, absorbance phosphatase assay; in the data active = inhibition above about 60%
Target sequence (Q8TCT1 whole entry, looked up): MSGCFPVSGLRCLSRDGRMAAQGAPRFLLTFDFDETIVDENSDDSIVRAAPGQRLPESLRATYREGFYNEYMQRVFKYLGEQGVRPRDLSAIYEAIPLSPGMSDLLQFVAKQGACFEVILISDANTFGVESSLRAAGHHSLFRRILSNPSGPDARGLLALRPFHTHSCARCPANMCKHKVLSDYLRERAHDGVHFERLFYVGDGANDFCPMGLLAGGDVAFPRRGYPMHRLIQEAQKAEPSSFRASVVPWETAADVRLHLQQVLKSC
rCAG binder conf = r(CAG) RNA repeat binding, confirmation. shares compounds with rCAG RNA binder. TO-PRO-1 dye displacement fluorescence. inhibition, % at 3 µM. 4,300 compounds, 70% hits;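 active = inhibition above a per-plate cutoff, the mean inhibition of sample wells plus 3 SD, cut at about 35% in these data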;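 note: loss of TO-PRO-1 fluorescence as compound displaces dye from 1x1 AA loop RNA; 0% = DMSO only wells and 100% = 100 µM mitoxantrone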
DNA CAG counter = disrupts DNA CAG TO-PRO-1 complex, flagging rCAG hits; d(CAG) DNA oligo TO-PRO-1 dye displacement, fluorescence; shares compounds with rCAG RNA binder; AID 652068; inhibition, % at 3 µM; 4,300 compounds, 94% hits;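 active = inhibition above its plate's cutoff, the mean test-well inhibition plus 3 SD, cut at about 4.8% in these data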;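 note: 0% = DNA dye mix with DMSO and 100% = 100 µM mitoxantrone; hits displace the dye from DNA and so lower well fluorescence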
* = called active by the depositor; ? = inconclusive; . = no result shown.

SMILES	APOBEC3G inh	ALR inh	APOBEC3A inh	aDG glyco act	rCAG RNA binder	PHOSPHO1 block	rCAG binder conf	DNA CAG counter
CCCS(=O)(=O)c1c(S(=O)(=O)CCC)c2c(N)cccn2c1C(=O)OC	-5	0	-1	0	24	41	.	.
Cc1cccc(OCCCC(=O)Nc2ccc(S(=O)(=O)Nc3onc(C)c3C)cc2)c1C	3	?	-4	0	59*	-17	32	8.5*
COc1ccc(-n2c(COc3ccc(C)cc3)nnc2SCC(=O)Nc2ccc(S(=O)(=O)Nc3cc(C)nc(C)n3)cc2)cc1	.	.	.	.	51*	.	44*	14*
CC1(C)CC(=O)C2=C(C1)OC1=C(C(=O)CC(C)(C)C1)C2c1cc([N+](=O)[O-])cc([N+](=O)[O-])c1O	-3	49	-1	0	53*	28	64*	24*
N#Cc1ccc(S(=O)(=O)N2CCCc3nc(-c4ccc(Br)cc4)ccc32)cc1	.	.	.	.	4	.	.	.
O=S1(=O)NC(=NCCOCCO)c2ccccc21	-5	-2	1	0	2	41	.	.
O=C(O)c1ccc(N/N=C/c2ccc(-c3cc(Cl)ccc3Cl)o2)cc1	-5	50	-5	0	45*	32	51*	18*
COc1ccc(N2CCN(C(=O)CS(=O)Cc3nc(-c4ccc(OC)c(OC)c4)oc3C)CC2)cc1 (configuration not stated)	-6	-2	-5	0	-2	40	.	.
COc1ccc(Br)cc1/C=c1\sc2nc(-c3ccco3)nn2c1=O	87	4	98	0	46*	-8	42*	21*
O=C(Cc1ccccn1)c1ccncc1	.	.	.	0	0	.	.	.
O=C1Nc2c(Cl)cc(Cl)cc2C12Nc1ccccc1S2 (configuration not stated)	.	.	.	.	41*	.	13	8.0*
CCc1nnc(NC(=O)c2ccc(S(C)(=O)=O)cc2)s1	0	-2	4	0	0	6	.	.
COc1ccc(C=Nn2c(-c3n[nH]c4c3CCC4)n[nH]c2=S)cc1OCc1ccccc1	.	.	.	.	49*	.	45*	17*
Cc1nn(-c2ccccc2)c(Cl)c1/C=C(\CC(=O)O)c1nc2ccccc2s1	-1	0	3	0	42*	-6	43*	13*
CCc1nnc(NS(=O)(=O)c2ccc(NC(=O)c3ccccc3O)cc2)s1	-4	47	-3	0	14	.	.	.
CCn1nc(NS(=O)(=O)c2ccccc2[N+](=O)[O-])c2cc3cccc(C)c3nc21	-3	92*	-5	0	74*	32	54*	21*
Cc1c(C(=O)O)cccc1-c1ccc(/C=N/Nc2ccc(Br)cc2)o1	-4	100*	5	0	50*	-15	64*	21*
COc1ccccc1NS(=O)(=O)c1ccc(N/N=C/c2ccccc2OCC(=O)O)c([N+](=O)[O-])c1	-5	7	2	0	92*	-1	90*	67*
COCCCN1C(=O)C(CC(=O)NCCc2ccccn2)CC(C(=O)N2CCCCCC2)=C1C (configuration not stated)	.	.	.	0	-2	.	.	.
O=C1[C@@H]2Cc3c([nH]c4ccccc34)C(c3ccccc3)N2C(=O)CN1CCO (some centres not stated)	-8	54	-2	0	-2	.	.	.
Cc1noc(NS(=O)(=O)c2ccc(N/C=C\C(=O)c3cccc4ccccc34)cc2)c1C	-7	6	-1	0	72*	24	81*	46*
CCOc1ccc(N2CC(C(=O)Nc3ccc(S(=O)(=O)Nc4ncccn4)cc3)CC2=O)cc1 (configuration not stated)	-3	5	0	0	9	-4	.	.
CCN(CC)S(=O)(=O)c1ccc(N/N=C/c2ccccc2OCC(=O)O)c([N+](=O)[O-])c1	-4	61	0	0	75*	21	75*	36*
COC(=O)C1CN(CC(C)C)CCS(=O)(=O)N1Cc1ccc(Cl)cc1 (configuration not stated)	.	.	.	.	-1	.	.	.
C=CCNC(=O)c1onc(CSc2ccc(C(C)C)cc2)c1C(=O)O	-8	97*	-2	0	38*	-10	25	4
SMILES	APOBEC3G inh	ALR inh	APOBEC3A inh	aDG glyco act	rCAG RNA binder	PHOSPHO1 block	rCAG binder conf	DNA CAG counter
Cc1[nH]nc2c1C(c1cccc(C(F)(F)F)c1)N(Cc1ccccc1)C2=O (configuration not stated)	.	.	.	.	1	.	.	.
CC1=C(C(=O)N(C)C)CC(CC(=O)NCCCCc2ccccc2)C(=O)N1CCCN1CCCC1=O (configuration not stated)	.	.	.	0	1	.	.	.
N#CCC[C@@H]1CC[C@]2(CCCN(C(=O)C3CCCCC3)C2)O1	.	.	.	.	0	.	.	.
CC(C)[C@H](NC(=O)C1CC1)C(=O)N1CCC[C@H]1C(=O)NCCc1ccccc1Cl	.	.	.	.	3	.	.	.
O=C(CCS(=O)(=O)c1ccccc1)NCCS(=O)(=O)c1ccccc1	0	-3	4	0	-2	36	.	.
Cc1cc(C)c(S(=O)(=O)Nc2nnc(CC(C)C)s2)c(C)c1	-4	-4	-7	0	49*	.	33	8.4*
COc1ccc(C=Nn2c(-c3ccccc3F)n[nH]c2=S)cc1OCc1ccccc1	.	.	.	.	50*	.	42*	10*
C[C@@H]1CN([C@@H](C)CO)S(=O)(=O)c2ccc(Br)cc2O[C@@H]1CN(C)S(=O)(=O)c1ccc(F)cc1	.	.	.	.	7	.	.	.
CCCCOc1ccc(S(=O)(=O)NC(=O)C2(C)CCN2C(=O)CCc2ccccc2)cc1 (configuration not stated)	.	.	.	0	39*	.	32	7.2*
O=[N+]([O-])c1ccc(N2CCN(c3ccccc3)CC2)nc1	-7	.	-2	0	-2	6	.	.
CCCCNC(=S)NNC(=O)c1cc(-c2cccnc2)nc2ccccc12	-4	27	-2	0	43*	5	32	7.7*
COc1ccc(C(c2nnnn2C2CCCCC2)N2CCN(C/C=C/c3ccccc3)CC2)cc1 (configuration not stated)	.	.	.	0	2	.	.	.
O=C(O)c1cccc2c1C(=O)c1ccc(-c3ccc(OC(F)(F)F)cc3)cc1S2(=O)=O	-6	17	1	0	69*	.	60*	16*
COc1ccc2c(C=O)c[nH]c2c1	2	-5	0	0	6	-4	.	.
